Measurements: PubChem BioAssay AID540276 (National Center for Advancing Translational Sciences (NCATS), 2011)
The whole screen tested about 300,000 compounds, of which about 5,400 (1.8%) were called active. Another 28% or so got no clear call; they are omitted. This is one part of a sample in which actives are shown more often than they occur. A number with no mark means an inactive call. The call rests on the fitted dose curve; tested in HEK293 cells. Non-standard residues stand in square brackets, D forms with d. Residues, ends and D or L forms follow the SMILES beside them. ξ: configuration not given here. Ac5c = NC1(C(=O)O)CCCC1; ξS = NC(CO)C(=O)O

test: qHTS for inhibitors of binding or entry into cells for Marburg Virus; details: Marburg virus pseudotyped entry inhibition, cell reporter; series mostly up to 37.8 µM; activity change, negative = inhibition: at the top concentration
On the % scale 0 is the no-effect control and ±100 the full control effect; potency means the concentration at half of the fitted maximal effect.

| Structure (SMILES) | activity change, negative = inhibition | Potency |
| --- | --- | --- |
| COc1ccc(S(=O)(=O)NCCc2c[nH]c3ccccc23)cc1OC | -2.61% [at 46.1 µM] |  |
| COc1cc2[nH]c(=S)n(Cc3ccc(C)o3)c(=O)c2cc1OC | -7.92% |  |
| Cc1ccc(S(=O)(=O)N(C)C)cc1NC(=O)C1Cc2ccccc2CN1C(=O)c1ccco1 (stereo unspecified) | -4.73% [at 46.1 µM] |  |
| CCC(=O)Nc1ccc(S(=O)(=O)Nc2c(NC)c3ccccc3oc2=O)cc1 | -29.2% [at 46.1 µM] |  |
| CCn1cc(CN2CCC(C(=O)Nc3cccc(-c4cccc(Cl)c4)c3)CC2)cn1 |  | 12.6 µM (active) |
| O=c1c2ccccc2ncn1CCc1ccncc1 | 9.16% |  |
| CCCCCC(=O)Nc1ccc(C(=O)N/N=C/c2ccc([N+](=O)[O-])cc2)cc1 | -0.0189% |  |
| O=C1C=C(NS(=O)(=O)c2ccccc2)C(=O)c2ccccc21 | -2.09% [at 46.1 µM] |  |
| CCCCC(=O)NC(c1ccc(OC)c(OC)c1)c1ccc2cccnc2c1O (stereo unspecified) |  | 3.16 µM (active) |
| Cc1ccc(C)c(NC(=O)CN(C)C(=O)COc2ccc3ccccc3c2)c1 | 4.53% |  |
| COc1ccc(OC)c(NC(=O)COC(=O)Cc2ccsc2)c1 | 2.26% |  |
| COc1cc(/C=C2\C(=N)N3N=C(CC(=O)N4CCOCC4)SC3=NC2=O)cc(OC)c1OC | 0.659% [at 46.1 µM] |  |
| COc1cc(/C=N/NC(=O)c2ccccc2)ccc1OS(=O)(=O)c1ccccc1 |  | 9.2 µM (active) |
| CNC(=O)C1CC(=O)N(c2ccc(OCC(=O)Nc3ccccc3C)cc2)C1 (stereo unspecified) | 5.17% |  |
| Cc1ccc(NC(=O)CSC2=C(C#N)[C@H](c3ccc4c(c3)OCO4)CC(=O)N2)cc1C | -6.33% |  |
| O=C(CCl)NNc1cccc(Cl)n1 | 5.94% [at 46.1 µM] |  |
| CSCCC(NC(=O)COc1ccccc1)C(=O)N(C)CC(=O)Nc1ccc(C)cc1 (stereo unspecified) | -5.2% |  |
| Cc1c(C(=O)NCCN2CCOCC2)sc2nc(-c3ccc(F)cc3)cn12 | -11.1% |  |
| CC(=O)OCC(=O)C1(O)CCC2C3CC(C)C4=CC(=O)CCC4(C)C3C(O)CC21C (stereo unspecified) | -12.6% [at 46.1 µM] |  |
| O=C(Cc1ccc(S(=O)(=O)N2CCOCC2)s1)NCCOc1ccccc1F | 15.4% [at 46.1 µM] |  |
| Cc1nc2ccc(C(=O)N/N=C/c3ccc(O)cc3)cc2[nH]1 | 6.82% [at 46.1 µM] |  |
| CCCCc1nc2cc(C(=O)NCCc3cnn(C)c3)ccc2o1 | 1.86% |  |
| Fc1ccc([C@H]2C3=C(Nc4ncnn42)c2ccccc2O[C@H]3c2ccncc2)cc1 | -11% |  |
| CCOC(=O)C(CO)NC(=O)C1(NC(C)=O)CCCC1 (stereo unspecified) (Ac-[Ac5c]-[ξS]-OEt) | 6.4% [at 46.1 µM] |  |
| CC1CN(C(=O)c2cc(COc3c(F)cccc3F)on2)CCN1C (stereo unspecified) | 29.3% |  |
| CC1CN(C(=O)CCC(=O)NCCCN2CCC(Cc3ccccc3)CC2)c2cc(Cl)ccc2O1 (stereo unspecified) |  | 11.2 µM (active) |
